Bioassay records from PubChem BioAssay.
In the library only some 8% were active in any assay of this set; here they are far more common.
HT1080NT lethal – kills 2HG-producing HT-1080-NT fibrosarcoma cells | AID 686970 | Potency, µM (highest dose often 46.1 µM), for the others: at the highest dose activity, negative = less viability, most hits filed as cytotoxic | 360,000 compounds, 1.6% hits | HT-1080-NT fibrosarcoma viability, CellTiter-Glo ATP luminescence, 48 h;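 also: NT is the 2HG producing partner of a matched IDH1 knockdown line; 0% = DMSO-treated cells and -100% = media-only wells without cells; nearly all actives have a fitted effect of over 55% in size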
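Fibrosarcoma NT cells, 750 per well in 5% FBS RPMI, were exposed to compound for 48 hours. Viability: CellTiter-Glo luminescence.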
HT1080 IDH1KD tx – kills HT-1080 cells with IDH1 knockdown. HT-1080 IDH1 knockdown viability, ATP luminescence, 48 h. Potency, µM (top dose mostly 46.1 µM), for inactives: at the highest dose activity, negative = toxicity, hits mostly cytotoxic. 360,000 compounds, 2% hits. AID 686971;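 also: 0% = DMSO wells and -100% = cell-free medium wells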
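Luminescent ATP read-out (CellTiter-Glo, 10 min at room temperature) after 48 h compound exposure at 37 °C gave viability of IDH1-knockdown HT-1080 cells. Activity was normalised to DMSO and cell-free wells, then fitted as concentration-response curves.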
MCF10A rerep – inducers of DNA re-replication in MCF 10A breast cells. Potency, µM (titrated, usually from 46.1 µM), inactives show at the highest dose activity, positive = re-replication, actives largely listed as activators. MCF 10A DNA re-replication, Hoechst nuclear intensity, 48 h. 350,000 compounds, 2.9% hits. AID 624296; also: % of control where 0% means no effect; nearly all actives have a fitted effect of over 50% in size
KB-3-1 cytotox – kills parental KB-3-1 adenocarcinoma cells; KB-3-1 viability, CellTiter-Glo ATP luminescence, 72 h; Potency, µM (top dose mostly 46.1 µM), usual class: cytotoxic; 400,000 compounds, 1.4% hits; also: % is scaled to controls: 0 for no effect and ±100 for the full control effect; nearly all actives have a fitted effect of over 60% in size
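Here the drug-naive KB-3-1 line serves as comparator for MDR sub-line selectivity; cells received compound titrations, 72 h at 37 °C, then CellTiter-Glo readout.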
SW480 rereplic – DNA re-replication induction in SW480 cells. SW480 DNA re-replication, Hoechst DNA content imaging, 48 h. Potency, µM (top dose mostly 46.1 µM), for the others: at the top dose re-replication activation, hits mostly activators. 340,000 compounds, 1.8% hits. AID 624297; also: % of control where 0% means no effect; nearly all actives have a fitted effect of over 55% in size
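250 cells/well; 23 nL cpd via pin tool; 48 hr, 37 C, 5% CO2; Hoechst 40 min; imager read of total nuclear intensity, ex 405/em 500-530 nm.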
KB-V1 cytotox – kills drug-selected multidrug resistant KB-V1 cells; 400,000 compounds, 3.4% hits; KB-V1 MDR cells viability, CellTiter-Glo, 72 h; Potency, µM (top dose mostly 46.1 µM), hits mostly cytotoxic; AID 1347076; also: % is scaled to controls: 0 for no effect and ±100 for the full control effect; nearly all actives have a fitted effect of over 60% in size
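Compound-treated KB-V1 multidrug-resistant cells, 72 h, 37 degrees C; viability by CellTiter-Glo. Fitted qHTS curves give the values.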
* hit, by the source's call; i = inactive; u = inconclusive; x = no result shown; [ ] = remark or other dose. Calls follow the shape of the dose curve; as a rule, active = well fitted curve in the direction sought with a large enough effect; inconclusive = small, poorly fitted or top-dose-only effect, or another doubt; inactive = no such curve, though single readings can be large; an effect the other way counts as inactive or inconclusive. Potency is read from the fitted curve at half-maximal effect.

SMILES	HT1080NT lethal	HT1080 IDH1KD tx	MCF10A rerep	KB-3-1 cytotox	SW480 rereplic	KB-V1 cytotox
COc1ccc(C2NN=C(c3ccc(C)cc3)S2)cc1 (configuration not stated)	12%	15%	0%	i	-13%	i
O=C1C2C3C=CC(C3)C2C(=O)N1c1ccc2c(c1)CCC2 (configuration not stated)	1%	1%	-4%	i	-6%	18µM*
Cc1cccc(N2CCN(C(=O)Cc3ccc(-n4c(=O)[nH]c5ccsc5c4=O)cc3)CC2)c1C	9%	8%	u	i	-3%	15µM*
CC(OCC(O)CN(C)Cc1nc2ccccc2c(=O)[nH]1)c1ccc(Cl)cc1 (configuration not stated)	-10%	u	6%	i	10%	i
Cc1ccc(-n2nnc3c(=O)n(CC(=O)NCc4ccco4)cnc32)cc1	0%	-10%	25%	u	4%	i
COc1ccc(-n2cc3ccc([N+](=O)[O-])cc3n2)cc1	-9%	-11%	u	5.8µM*	13%	u
Cc1ccc(SC(C)C(=O)NC(N)=O)c(C)c1 (configuration not stated)	-3%	1%	0.58µM*	i	-3%	u
O=S(=O)(c1ccccc1)c1cnc(-c2cccnc2)nc1-c1ccc(Cl)c(Cl)c1	6%	0%	2%	i	-8%	6.5µM*
CC(O)CC(C(=O)NNc1ccccc1)C(=O)NNc1ccccc1 (configuration not stated)	1.3µM*	2.3µM*	u	u	0%	i
COc1ccc(C(=O)c2ccc(OC)c(OC)c2)cc1OC	0%	-7%	12%	i	6%	i
Cc1cccc(-c2nc3c(c(SCC(=O)N4CCOCC4)n2)Cc2c(CO)cnc(C)c2O3)c1	u	u	0%	15µM*	-13%	i
Oc1ccc(/C=C/c2nc(-c3ccccc3O)n(-c3ccccc3)n2)cc1	u	u	16µM*	i	u	u
CC(Oc1ccc(Cl)cc1)C(=O)NCCN1C(=O)S/C(=C\c2cccnc2)C1=O (configuration not stated)	2%	-2%	6%	i	1%	u
Nc1nnc(SCC(=O)Nc2sc3c(c2C(=O)c2ccccc2)CCCC3)s1	-2%	-22%	-1%	i	0%	i
CC(C)CCn1c(Sc2nc3ccccc3o2)nc2c1c(=O)[nH]c(=O)n2C	8%	1%	u	i	u	15µM*
Cc1ccc(-c2c[n+](CC(=O)c3ccc(Br)cc3)c3n2CCCCC3)cc1	21µM*	u	-2%	u	0%	i
COCC(=O)N1CCC(Oc2ccc(C(=O)N[C@H](C(=O)OC)C(C)C)cc2)CC1	17%	14%	1%	i	-21%	i
CC1CCCC(NC(=S)NC(=O)c2ccco2)C1C (configuration not stated)	-6%	-10%	18%	i	-3%	18µM*
Cc1ccc(N(C(=O)CCl)C(C(=O)NC2CCCCC2)c2cccnc2)cc1C (configuration not stated)	1.6µM*	1.6µM*	7.3µM*	3.7µM*	u	3.7µM*
O=C(N/N=C/c1cc(Br)cs1)c1ccc2c(c1)OCCO2	2.9µM*	12µM*	u	u	u	u
CC1(C(=O)Nc2ccc3c(c2)OCO3)CCN1C(=O)Cc1cccs1 (configuration not stated)	-5%	-2%	x	i	x	i
Cc1cc(N2CCN(C)CC2)nc2ccc(NC(=S)N3CCN(c4ccc(Cl)cc4)CC3)cc12	u	u	29µM*	i	12µM*	i
O=C(CNC(=O)Cc1ccccc1)NCc1cccs1	13%	17%	0%	i	-3%	i
CCc1ccc(NCc2cc3ccc(OC)cc3n(CC(=O)Nc3ccc(C(C)C)cc3)c2=O)cc1	x	x	x	i	x	i
CCCCCC(=O)N1CCCC(c2nc(-c3ccc(OC)cc3)no2)C1 (configuration not stated)	2%	-8%	u	u	0%	u
SMILES	HT1080NT lethal	HT1080 IDH1KD tx	MCF10A rerep	KB-3-1 cytotox	SW480 rereplic	KB-V1 cytotox
S=C1SCN(Cc2ccco2)CN1Cc1ccco1	u	13µM*	u	i	13µM*	i
CCc1ccccc1NC(=O)COC(=O)c1c(C)nsc1NC	4.1µM*	-11%	3%	i	u	i
CCN(C(=O)COC(=O)c1ccc(OCc2c(C)noc2C)cc1)c1ccccc1	3%	-3%	12%	i	-1%	i
CCOc1cc(NS(C)(=O)=O)c(OCC)cc1NC(=O)c1cccs1	4%	6%	6%	u	1%	9.2µM*
N#C/C(=C/c1ccc(N2CCOCC2)c([N+](=O)[O-])c1)C(N)=O	-2%	9%	20%	i	13%	i
CCN(CC)CCN1c2ccccc2Sc2ccc3ccccc3c21	u	u	u	i	18µM*	i
CSc1ccccc1C(=O)N1CCN(c2cccc(Cl)c2)CC1	u	23µM*	u	i	23µM*	16µM*
Cc1cc(C)c(C(=O)c2ccccc2)c(C)c1	-4%	1%	u	i	-10%	i
COC(=O)c1c(-c2ccsc2)sc2ccc(-c3cc(OC)c(OC)c(OC)c3)cc12	-10%	0%	1%	i	-19%[9.22 µM]	i
CCOc1ccc(NC(=O)c2c(NC(=O)c3ccccc3F)sc3c2CCC3)cc1	x	x	x	i	x	i
COc1cccc(CNc2nc3cc(-c4ccccc4)sc3c(=O)n2C)c1OC	u	u	x	23µM*	x	i
CC1=C(C(=O)OC(C)C)C(C)NC(=O)N1 (configuration not stated)	-4%	-3%	-3%	i	2%	i
CC1CCN(C(=O)c2ccc(SCc3ccccc3F)c([N+](=O)[O-])c2)CC1	u	-7%	-2%	i	9%	i
CC(=O)n1nc(-c2cccc(C)c2)nc1SCC(=O)Nc1ccccc1	0%	-7%	21%	i	-3%	i
CCOC(=O)N1CCN(c2nc(-c3ccccc3)c3cc(C)ccc3n2)CC1	4%	2%	4.1µM*	i	u	i
O=C(Nc1ccc2c(c1)OCCO2)C1CCN(S(=O)(=O)c2ccccc2)CC1	-15%	-1%	u	i	17%	i
CCN(CC)c1ccc(-n2c(C)c(C(C)=O)c(C(C)=O)c2C)cc1	-8%	-6%	15%	u	-12%	18µM*
COc1cccc(-n2cnc3sc(C)c(C)c3c2=O)c1	-1%	-1%	-1%	i	-3%	21µM*
CCC(C(=O)N(C)Cc1ccccc1)n1nc(C)c2sc3ccccc3c2c1=O (configuration not stated)	x	x	x	i	x	i
Cc1ccc(NC(=O)/C=C/c2cccs2)c([N+](=O)[O-])c1	u	-22%	u	u	21µM*	5.8µM*
Cc1nnc(NC(=O)C2CC(=O)N(Cc3ccccc3)C2)s1 (configuration not stated)	u	5%	8%	i	-1%	i
